Calls of active or inactive are those of the source. How the calls were made is not given here.

The assay can be described thus: Brca1-Bard1 BiLC signal decrease – luminescence, single concentration, counter-screen for Mdm2/MdmX interaction inhibitor project, confirmation (AID 504668). The settings on record: Brca1/Bard1 bimolecular luciferase complementation counterscreen, at 8 µM, hits give high values. (In general: The purpose of a counterscreen is to sort out artefacts and off-target activity.)
Broadly, the inhibition is the drop in the measured response relative to a control, in per cent. Consider `O=C1c2ccccc2C(=O)c2c(Nc3ccc(CCO)cc3)ccc(O)c21`, for which the inhibition is 33.2% (active).

For `O=C(Nc1ccc(Cl)c([N+](=O)[O-])c1)C(Sc1ccccc1)c1ccccc1` (stereo not given), the inhibition was 24.1% (active).

Regarding `O=c1c2ccccc2nc(-c2ccc(Cl)c(Cl)c2)n1O`, the inhibition is 26.8% (active).

Consider `O=C(N/N=C/c1cc(Br)cc(Br)c1O)c1cccc(N2CCCC2=O)c1`, for which the inhibition was 26.3% (active).

Take `CCOC(=O)c1cnc(-n2nc(C)cc2C)nc1NNc1nc(-c2ccccc2)cc(-c2ccccc2)n1`: the inhibition was 25% (active).

With `O=C(/C=C\c1cn(-c2ccccc2)nc1-c1ccccc1)Nc1nccs1`, the inhibition is 28.9% (active).

As for `Cc1cc([N+](=O)[O-])cc(/C=N\NC(=O)C2COc3ccccc3O2)c1O` (stereo not given), the inhibition was 27.6% (active).

With `Cn1cccc1-c1cc(C(=O)N/N=C/c2cc(Br)ccc2O)[nH]n1`, the inhibition was 25.9% (active).

With `CC(C)[C@H](NC(=O)c1ccccc1Cl)C(=O)Nc1nc(-c2ccccn2)cs1`, the inhibition is 35.6% (active).

For `O=C(CCS(=O)(=O)c1ccc(Cl)cc1)Nc1nc(-c2ccncc2)cs1`, the inhibition was 25.6% (active).

For the compound `O=C(Nc1ccccc1)C1=C[C@@H](C2CCCCC2)C[C@@H](OCc2ccc(CO)cc2)O1`, the inhibition is 24.1% (active).

In the case of `CC1(C)Cc2c(sc(NC(=O)c3ccc(C(=O)c4ccccc4)cc3)c2C(N)=O)C(C)(C)N1`, the inhibition was 34.2% (active).

In the case of `Brc1ccc2ncnc(Nc3ccc(N4CCOCC4)cc3)c2c1`, the inhibition was 25.5% (active).

`CCC(C)Nc1nc(-c2ccccn2)nc2ccccc12` (stereo not given): the inhibition is 29.2% (active).

Take `O=C(Nc1ccc(Cl)cc1)Nc1csc([N+](=O)[O-])c1`: the inhibition is 30.6% (active).

Turning to `CC(C)c1ccc(/C=C2\SC(=S)N(CCC(=O)N3CCCCC3CCO)C2=O)cc1` (stereo not given), the inhibition was 29.9% (active).

On to `COc1ccc(C)cc1Nc1n[n+](-c2ccccc2)c(-c2c(OC)ccc3ccccc23)s1`, for which the inhibition was 29% (active).

For the compound `CCN1CCN(CCNC(=O)c2ccc(/C=C3/Sc4ccccc4N(Cc4cccc(C)c4)C3=O)cc2)CC1`, the inhibition was 27.6% (active).

With `Cc1c(CN(C)C)c2c(n1Cc1ccccc1)C(=O)c1ccc(Br)cc1-2`, the inhibition was 29.6% (active).

On to `Cn1nccc1C(=O)N/N=C/c1c(O)ccc2ccccc12`, for which the inhibition was 31.1% (active).

With `CC(=O)N(C(C)=O)c1ncc2c([nH]c3ccccc32)c1C#N`, the inhibition was 33.1% (active).

As for `CC1=NNC(=O)/C1=C\c1cn(-c2ccccc2)nc1-c1cccs1`, the inhibition is 25.7% (active).

Take `O=C(N/N=C/c1ccc(O)c2ncccc12)c1cccc(Br)c1`: the inhibition was 32.5% (active).

For the compound `CCCCN1/C(=C/c2ccc3ccccc3[n+]2CC)Sc2ccccc21`, the inhibition is 32.5% (active).

Turning to `CCn1c(-c2ccc(C)cc2)nn(CC(=O)NCCc2ccccc2)c1=S`, the inhibition is 31.4% (active).

For `CCOc1cc(CNCCO)cc(Br)c1OCc1ccc(Cl)cc1Cl`, the inhibition was 25.5% (active).

Regarding `CCCC(=O)NC(c1ccc(OC)c(OC)c1)c1cc(Cl)c2cccnc2c1O` (stereo not given), the inhibition was 27.9% (active).

Turning to `COc1ccc(N2C(=O)N3[C@H](c4cccc(C)c4)[C@@H]4C(=O)N(Cc5ccccc5)C(=O)[C@@H]4[C@]3(Cc3ccccc3)C2=O)cc1`, the inhibition was 35.6% (active).

For `CN(Cc1cnc2nc(N)nc(N)c2n1)c1ccc(C(=O)N[C@@H](CCC(=O)O)C(=O)O)cc1`, the inhibition was 29.8% (active).

In the case of `COc1ccc(-c2nc(CN3CCN(c4cc(C)nc(C)c4)CC3)c(C)o2)c2ccccc12`, the inhibition was 34.4% (active).

For the compound `FC(F)(F)c1cnc(NNC(=S)Nc2ccc(Cl)cc2)c(Cl)c1`, the inhibition is 23.3% (active).

For the compound `COc1ccc2nc(NC(=O)/C=C/c3ccc4c(c3)OCO4)sc2c1`, the inhibition was 35.2% (active).

As to `C/C(=N\NC(=O)COc1cccc(C)c1)c1ccc2ccccc2c1O`, the inhibition is 33.6% (active).

`CCN(CC)CCCNC(=O)c1ccc2c(Cl)c3c(nc2c1)CCCC3`: the inhibition was 30.8% (active).

Turning to `COc1cc(/C=C2\SC(=Nc3ccc(O)cc3)NC2=O)cc(OC)c1OC`, the inhibition is 28.2% (active).

With `N=c1c(C(=O)NC2CCCCC2)cc2c(=O)n3ccccc3nc2n1Cc1ccco1`, the inhibition was 33.2% (active).

For the compound `COC(=O)c1ccc2nc(NC(=O)CCS(=O)(=O)c3ccccc3)sc2c1`, the inhibition was 27.4% (active).

As to `CS(=O)(=O)Nc1ccccc1C(=O)Nc1cc(Cl)cc(Cl)c1`, the inhibition was 28.3% (active).

For `CCS(=O)(=O)c1nnnn1-c1ccccc1S(C)(=O)=O`, the inhibition was 34.3% (active).

For `Cc1cc(C(=O)CSc2nnc3ccccn23)c(C)n1-c1ccccc1`, the inhibition was 29.6% (active).
